Data from PubChem BioAssay (NCATS).
Records with an inconclusive call do not appear. Activity calls are given as the source filed them. Calls come from the whole dose curve; as a rule, active = well fitted inhibition curve with a large enough effect; inconclusive = small, poorly fitted or top-dose-only effect; inactive = no such curve, though single readings can be large or run the other way.

Biological target: Retinaldehyde dehydrogenase 3 (Homo sapiens) (UniProt P47895)
Assay: qHTS for Inhibitors of the Aldehyde Dehydrogenase Family (ALDH1A3) Confirmatory screens (AID 2061311); note: nearly all actives have a fitted effect of over 60% in size
Details: ALDH inhibition qHTS; series mostly up to 46 µM
Potency is the fitted concentration of half-maximal effect.

| SMILES | Potency |
| --- | --- |
| NC(=O)C1CCN(c2nc(-c3ccc(-c4ccccc4)cc3)cs2)CC1 | 28.3 µM (active) |
| CC(=O)Nc1sc2c(c1-c1cccc3[nH]ncc13)CCNC2 | 12.7 µM (active) |
| N#Cc1ccc(N2CCN(S(=O)(=O)c3ccc4c(c3)CC(=O)N4)CC2)cc1 | 15.8 µM (active) |
| O=C(Nc1cccc(Cc2ccccc2)n1)c1ccc(-c2cccc([N+](=O)[O-])c2)o1 | 6.34 µM (active) |
| COc1cc(/C=C(\C#N)C(=O)Nc2ccc(C(=O)O)cc2)ccc1OC(=O)c1cccc(F)c1 | 15.8 µM (active) |
| Cc1csc(CNc2ncnc3cc(-c4ccc5c(c4)OCO5)ccc23)n1 | 7.94 µM (active) |
| NC(=O)c1cccc(-c2cnc3c(O)ccc(C(=O)O)c3c2)c1 | 11.3 µM (active) |
| Cc1ccc(S(=O)(=O)Nc2cc(S(=O)(=O)c3ccc(C)cc3)c(O)c3cccnc23)cc1 | 1.13 µM (active) |
| CC(C)(C)C(=O)N1CCN(c2cccc(Nc3nn4c(=O)c5ccccc5nc4s3)c2)CC1 | 28.3 µM (active) |
| CC(=O)Nc1ccc(OCc2cccc(-c3nc4ccccc4c(=O)n3Cc3ccco3)c2)cc1 | 15.8 µM (active) |
| O=S1(=O)Nc2c(ccc3cccnc23)-c2ccccc21 | 8.96 µM (active) |
| Cc1c(C(=O)OC[C@H]2CCCO2)[nH]c2c1C(=O)CC(c1ccco1)C2 (some centres not stated) | 12.7 µM (active) |
| CC(=O)NC(C)c1cc(Cl)c2ccccc2c1O (configuration not stated) | 3.18 µM (active) |
| S=C(NCCCc1cnc[nH]1)NCCCN(Cc1ccccc1)c1ccc(Br)cn1 | inactive |
| COc1ccc(C(=O)c2ccc(-c3no[n+]([O-])c3C#N)cc2)cc1 | 2.51 µM (active) |
| Cc1ccn2c(Nc3ccc4c(c3)OCO4)c(-c3ccccn3)nc2c1 | 17.9 µM (active) |
| O=C(Nc1sc2c(c1-c1nc3ccccc3s1)CCNC2)C(F)(F)F | inactive |
| N#Cc1cccc(OC2=NS(=O)(=O)c3ccccc32)c1 | 12.7 µM (active) |
| FC(F)(F)c1ccccc1-c1nc(NCc2ccc(-c3ccccc3)cc2)c2ccccc2n1 | 3.57 µM (active) |
| O=C1CCCC2=C1C(c1cccnc1Br)N=C(Nc1nc3ccccc3o1)N2 (configuration not stated) | 20.1 µM (active) |

| SMILES | Potency |
| --- | --- |
| O=C1Cc2cc(S(=O)(=O)N3CCN(c4ccc(Br)cc4)CC3)ccc2N1 | inactive |
| CN(Cc1ccco1)Cc1ccc(O)c2ncccc12 | 11.3 µM (active) |
| Cc1c(C(=O)OCC2CCCC2)[nH]c2c1C(=O)CC(c1ccco1)C2 (configuration not stated) | 15.8 µM (active) |
| Cc1cc(C)nc(NC(=S)N2CCN(c3ccc4nccn4c3)CC2)c1 | 10.1 µM (active) |
| Oc1ccc(Nc2ccccc2F)c2cccnc12 | 7.98 µM (active) |
| COc1ccc2ccccc2c1CN(C)CC(=O)Nc1ccc(N2CCOCC2)cc1 | 11.3 µM (active) |
| Cc1sc(NC(=O)Cc2ccc3c(c2)OCO3)nc1-c1ccc2c(c1)CCN2C | 11.3 µM (active) |
| CC(=O)Nc1sc2c(c1-c1cc3ccccc3o1)CCNC2 | 11.3 µM (active) |
| Nc1nc2c(s1)C(c1ccccc1Cl)CC(=O)N2 (configuration not stated) | 5.65 µM (active) |
| CC(=O)Nc1sc2c(c1-c1nccs1)CCNC2 | inactive |
| CCC(=O)NC(c1cccs1)c1cc([N+](=O)[O-])c2cccnc2c1OC (configuration not stated) | 3.57 µM (active) |
| COc1ccc(-c2ccc(C)cc2)cc1CC(=O)N(C)C(C)c1ccco1 (configuration not stated) | 2.01 µM (active) |
| O=C(Cc1ccccc1)Nc1sc2c(c1C(=O)Nc1ccc(Cl)cc1)CCCC2 | inactive |
| Nc1ccc(CNc2ccc([S+](=O)([O-])Nc3nccs3)cc2)c(O)c1 | 5.04 µM (active) |
| CC(=O)N1CCN(c2ccc(NS(=O)(=O)c3ccc4c(c3)CC(=O)N4)cc2)CC1 | inactive |
| COC(=O)CCSC/C=C(\C)CCn1cc(CCc2ccc(-c3ccccc3)cc2)nn1 | 8.96 µM (active) |
| CC(=O)Nc1sc2c(c1-c1ccccc1)CCN(C(=O)OC(C)(C)C)C2 | inactive |
| O=C(c1ccccc1O)N(Cc1ccco1)Cc1ccco1 | 12.7 µM (active) |
| Cc1cc(C)nc(NC(=S)N2CCN(c3cccc4cnccc34)CC2)c1 | 20.1 µM (active) |
| Cc1ccc(-c2ccnc(N3CCC(C(N)=O)CC3)n2)cc1 | 5.04 µM (active) |

Biological target: Retinal dehydrogenase 2 (Homo sapiens) (UniProt O94788)
Assay: qHTS for Inhibitors of the Aldehyde Dehydrogenase Family (ALDH1A2) Confirmation screens (AID 2061314); note: nearly all actives have a fitted effect of over 65% in size
Details: ALDH1A2 enzyme inhibition qHTS confirmation; series mostly up to 45.9 µM

| SMILES | Potency |
| --- | --- |
| NC(=O)C1CCN(c2nc(-c3ccc(-c4ccccc4)cc3)cs2)CC1 | inactive |
| CC(=O)Nc1sc2c(c1-c1cccc3[nH]ncc13)CCNC2 | 10.1 µM (active) |
| O=C(Nc1cccc(Cc2ccccc2)n1)c1ccc(-c2cccc([N+](=O)[O-])c2)o1 | 7.98 µM (active) |
| COc1cc(/C=C(\C#N)C(=O)Nc2ccc(C(=O)O)cc2)ccc1OC(=O)c1cccc(F)c1 | inactive |
| NC(=O)c1cccc(-c2cnc3c(O)ccc(C(=O)O)c3c2)c1 | 4.49 µM (active) |
| Cc1ccc(S(=O)(=O)Nc2cc(S(=O)(=O)c3ccc(C)cc3)c(O)c3cccnc23)cc1 | 2.01 µM (active) |
| CC(C)(C)C(=O)N1CCN(c2cccc(Nc3nn4c(=O)c5ccccc5nc4s3)c2)CC1 | 25.2 µM (active) |
| CC(=O)Nc1ccc(OCc2cccc(-c3nc4ccccc4c(=O)n3Cc3ccco3)c2)cc1 | 7.98 µM (active) |
| O=S1(=O)Nc2c(ccc3cccnc23)-c2ccccc21 | 12.7 µM (active) |
| Cc1c(C(=O)OC[C@H]2CCCO2)[nH]c2c1C(=O)CC(c1ccco1)C2 (some centres not stated) | 4 µM (active) |
| CC(=O)NC(C)c1cc(Cl)c2ccccc2c1O (configuration not stated) | 12.7 µM (active) |
| COc1ccc(C(=O)c2ccc(-c3no[n+]([O-])c3C#N)cc2)cc1 | 12.6 µM (active) |
| O=C(Nc1sc2c(c1-c1nc3ccccc3s1)CCNC2)C(F)(F)F | 28.3 µM (active) |
| O=C1Cc2cc(S(=O)(=O)N3CCN(c4ccc(Br)cc4)CC3)ccc2N1 | 20.6 µM (active) |
| CN(Cc1ccco1)Cc1ccc(O)c2ncccc12 | 2.52 µM (active) |
| Cc1c(C(=O)OCC2CCCC2)[nH]c2c1C(=O)CC(c1ccco1)C2 (configuration not stated) | 3.57 µM (active) |
| Cc1cc(C)nc(NC(=S)N2CCN(c3ccc4nccn4c3)CC2)c1 | 14.2 µM (active) |
| COc1ccc2ccccc2c1CN(C)CC(=O)Nc1ccc(N2CCOCC2)cc1 | 11.3 µM (active) |
| Cc1sc(NC(=O)Cc2ccc3c(c2)OCO3)nc1-c1ccc2c(c1)CCN2C | 12.7 µM (active) |
| CC(=O)Nc1sc2c(c1-c1nccs1)CCNC2 | inactive |
| CCC(=O)NC(c1cccs1)c1cc([N+](=O)[O-])c2cccnc2c1OC (configuration not stated) | 2.01 µM (active) |
| COc1ccc(-c2ccc(C)cc2)cc1CC(=O)N(C)C(C)c1ccco1 (configuration not stated) | 6.31 µM (active) |
| O=C(Cc1ccccc1)Nc1sc2c(c1C(=O)Nc1ccc(Cl)cc1)CCCC2 | 4 µM (active) |
| Nc1ccc(CNc2ccc([S+](=O)([O-])Nc3nccs3)cc2)c(O)c1 | 17.9 µM (active) |
| CC(=O)N1CCN(c2ccc(NS(=O)(=O)c3ccc4c(c3)CC(=O)N4)cc2)CC1 | inactive |
| O=C(c1ccccc1O)N(Cc1ccco1)Cc1ccco1 | 11.3 µM (active) |
| Cc1cc(C)nc(NC(=S)N2CCN(c3cccc4cnccc34)CC2)c1 | 8.96 µM (active) |
